Shown are actives, neighbours in structure and some others; about 2.4% of the full set was active somewhere.
Pol eta inh: blocks human DNA polymerase eta activity; Q9Y253; AID 588591; Potency, µM (series often up to 114 µM), usual class: inhibitors; recombinant Pol eta, fluorescent DNA replication assay; 1.2% of 390,000 active
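Pol eta (10 nM) was preincubated with compounds for 15 min at room temperature, after which fluorescent replication substrate (50 nM final) was added to start the reaction. Fluorescence was read kinetically at 0 and 10 min.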
POLI inh: inhibitors of human DNA polymerase iota | Q9UNA4 | Pol iota fluorescent replication assay, 10 min | Potency, µM (highest dose often 115 µM), actives largely listed as inhibitors | 1% of 390,000 active | AID 588590
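Fluorescent replication assay read twice, at 0 min and 10 min after adding 50 nM (final) substrate. Enzyme (10 nM) and compounds were first incubated 15 min at room temperature; enzyme-free buffer wells were negative controls.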
FEN1 inh: inhibitors of human flap endonuclease 1. P39748. Recombinant FEN1 flap cleavage, fluorescence, 15 min. Potency, µM (doses to about 114 µM), actives largely listed as inhibitors. 0.35% of 390,000 active. AID 588795; note: nearly all actives have a fitted effect of over 65% in size
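Concentration–response screening of FEN1 (10 nM): 15 min compound preincubation at room temperature, reaction started with 50 nM substrate and read at 0 and 15 min. Corrected, normalized data were fitted by a four-parameter Hill equation.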
Pol beta inh: blocks human DNA polymerase beta activity. P06746. Pol beta primer extension/strand displacement, fluorescence kinetic. Potency, µM (series often up to 114 µM), usual class: inhibitors. 1.3% of 340,000 active. AID 485314
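Human Pol beta at 10 nM; strand-displacement substrate 50 nM final. Compound exposure 15 min at room temperature before start, reaction 10 min at room temperature.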
Pol kappa inh: DNA polymerase kappa (human) inhibition; Q9UBT6; purified Pol kappa, fluorescent DNA synthesis assay, 10 min; Potency, µM (top dose mostly 107 µM), usual class: inhibitors; 0.53% of 400,000 active; AID 588579
Target sequence (Q9UBT6 whole entry, looked up): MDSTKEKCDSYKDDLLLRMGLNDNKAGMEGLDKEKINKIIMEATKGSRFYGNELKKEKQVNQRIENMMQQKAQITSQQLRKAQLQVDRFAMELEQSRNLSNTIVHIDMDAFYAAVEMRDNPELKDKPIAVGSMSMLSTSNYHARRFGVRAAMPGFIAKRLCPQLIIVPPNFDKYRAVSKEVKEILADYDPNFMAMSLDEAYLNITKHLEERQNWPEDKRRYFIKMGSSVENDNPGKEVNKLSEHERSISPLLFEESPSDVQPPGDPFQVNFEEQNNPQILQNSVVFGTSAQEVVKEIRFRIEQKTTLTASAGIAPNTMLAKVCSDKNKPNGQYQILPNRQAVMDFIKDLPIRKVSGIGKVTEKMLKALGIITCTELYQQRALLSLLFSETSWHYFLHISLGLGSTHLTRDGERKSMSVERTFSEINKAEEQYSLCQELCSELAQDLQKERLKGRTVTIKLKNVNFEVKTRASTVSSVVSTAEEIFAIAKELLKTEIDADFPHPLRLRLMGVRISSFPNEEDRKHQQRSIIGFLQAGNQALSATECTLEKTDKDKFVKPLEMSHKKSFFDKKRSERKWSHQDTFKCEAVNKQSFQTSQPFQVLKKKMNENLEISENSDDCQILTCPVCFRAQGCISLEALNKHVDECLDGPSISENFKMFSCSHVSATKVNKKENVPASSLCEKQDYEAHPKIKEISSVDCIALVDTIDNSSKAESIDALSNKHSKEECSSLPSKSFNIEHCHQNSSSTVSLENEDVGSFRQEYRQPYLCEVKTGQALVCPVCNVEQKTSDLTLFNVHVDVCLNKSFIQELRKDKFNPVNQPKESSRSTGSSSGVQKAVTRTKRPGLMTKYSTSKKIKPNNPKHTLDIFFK
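First, compounds were pin-transferred onto 10 nM Pol kappa. After 15 min at room temperature, substrate was added to 50 nM final. Fluorescence was then measured kinetically at 0 and 10 min.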
WRN helicase inh: blocks human WRN helicase; 0.46% of 360,000 active; AID 651768; WRN helicase unwinding, fluorescent forked duplex, kinetic; Potency, µM (doses to about 114 µM), most hits filed as inhibitors; Q14191; note: nearly all actives have a fitted effect of over 55% in size
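Screening of the MLSMR collection measured strand separation of a quenched forked DNA duplex (100 nM) by 20 nM WRN with 2 mM ATP, all final. Compounds were preincubated with enzyme 15 min at room temperature.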
Large screens that a line does not name were inactive; ! = repeats disagree. Calls come from the whole dose curve; as a rule, active = well fitted curve in the direction sought with a large enough effect; inconclusive = small, poorly fitted or top-dose-only effect, or another doubt; inactive = no such curve, though single readings can be large; an effect the other way counts as inactive or inconclusive.

Cc1sc2nc(CN3CCCC3)nc(NCc3ccncc3)c2c1C	none
N#CC(=Cc1ccc(O)c(O)c1)C(=O)NCc1ccccc1	POLI inh 70.8µM (no result: Pol eta inh, Pol beta inh, WRN helicase inh)
CCc1ccc(CNC(=O)C2CCCN(c3nnc(C)c4c(C)n(-c5ccccc5)nc34)C2)cc1 (configuration not stated)	Pol eta inh inconclusive, Pol beta inh 50µM!
O=[N+]([O-])c1cc2c(cc1CN1CCN(CCOCCO)CC1)OCO2	POLI inh 7.9µM, FEN1 inh inconclusive, Pol kappa inh inconclusive
CCOc1ccc(C(=O)Nc2cc(NC(=O)c3ccco3)ccc2OC)cc1Br	none (no result: WRN helicase inh)
Cc1cc(S(=O)(=O)N2CCOCC2)ccc1OCC(=O)NCc1ccco1	none
O=C(NCCC1=CCCCC1)C(=O)NCc1ccccc1	none
Cn1c(N)c(C(=O)COC(=O)Cc2cccs2)c(=O)n(C)c1=O	none (no result: Pol beta inh)
O=c1oc(-c2ccc(C(F)(F)F)cc2)nn1Cc1cc(Cl)ccc1O	none (no result: Pol eta inh, POLI inh, FEN1 inh, Pol beta inh, WRN helicase inh)
c1coc(CNc2nc[n+]3c4c2ncn4CC3)c1	none (no result: Pol eta inh, Pol beta inh, WRN helicase inh)
COC(=O)/C=C/C(C)=C/C=C/C(C)=C/C=C/C=C(C)/C=C/C=C(C)/C=C/C(=O)O	Pol kappa inh 32µM (no result: Pol eta inh, POLI inh, FEN1 inh, Pol beta inh, WRN helicase inh)
Cc1ccc(C)c(OCCC(=O)OCC(=O)N2c3ccccc3NC(=O)C2(C)C)c1	POLI inh inconclusive (no result: Pol beta inh)
COc1ccc2oc(-c3ccco3)cc(=O)c2c1	Pol beta inh 50.1µM
CCc1cc2ccc(OC)cc2nc1SCC(=O)N1CCN(C(=O)c2ccco2)CC1	none
O=C(NCc1ccco1)C1Cc2ccccc2CN1C(=O)c1ccco1 (configuration not stated)	Pol eta inh 32µM, POLI inh 32µM, Pol beta inh 22µM, Pol kappa inh inconclusive
C=CCn1c(SCC(=O)N2CCOCC2)nc2scc(-c3ccco3)c2c1=O	Pol eta inh 32µM, POLI inh 16µM, FEN1 inh inconclusive, Pol beta inh 28µM, Pol kappa inh inconclusive, WRN helicase inh 56µM
NC[C@@H](O)c1ccc(O)c(O)c1	Pol kappa inh 12µM (no result: Pol eta inh, POLI inh, FEN1 inh, Pol beta inh, WRN helicase inh)
N#Cc1c(-c2cccc(Br)c2)cc(-c2ccco2)[nH]c1=O	Pol eta inh 50.1µM, POLI inh inconclusive, Pol beta inh 17.8µM, WRN helicase inh inconclusive
O=C(Nc1ccccc1N1CCOCC1)c1cc(-c2ccco2)nc2ccccc12	Pol eta inh inconclusive, POLI inh inconclusive, Pol beta inh 14µM
Cc1nnc(N2CCC(C(=O)NCc3ccc(F)cc3)CC2)c2nn(-c3ccc(Cl)cc3)c(C)c12	Pol beta inh 79µM (no result: WRN helicase inh)
CCOc1ccc(C(=O)Nc2cccc(NC(=O)c3ccco3)c2)cc1Cl	POLI inh 89µM, FEN1 inh 89µM (no result: WRN helicase inh)
Cc1cc(C)cc(NS(=O)(=O)c2ccc3[nH]cc(C(=O)NCCc4ccccc4)c(=O)c3c2)c1	none (no result: WRN helicase inh)
Cc1cnc(C(=O)OCC(=O)Nc2ncc(Cl)cc2Cl)cn1	Pol eta inh 50µM, POLI inh inconclusive (no result: Pol beta inh)
O=C(CCC1N=C2c3ccccc3N=C(SCc3cccc(Cl)c3)N2C1=O)NCCc1ccccc1 (configuration not stated)	none (no result: WRN helicase inh)
O=C1NC(c2cccc(Br)c2)=N/C1=C\c1ccco1	POLI inh 25µM, Pol beta inh 45µM
CCN=C1S/C(=C/c2ccc(-c3ccc(Cl)cc3C(=O)O)o2)C(=O)N1CC	Pol eta inh 35.5µM, FEN1 inh inconclusive
CC(C)(C)n1ncc2c(=O)n(Cc3c(F)cc(Cl)cc3F)cnc21	none (no result: Pol eta inh, Pol beta inh, WRN helicase inh)
COC(=O)[C@@H]1CCCN1S(=O)(=O)Cc1ccccc1	none (no result: Pol eta inh, Pol beta inh, WRN helicase inh)
CCCCCCCCCCCCCCCC[N+](C)(C)CC	Pol eta inh 89µM (no result: Pol beta inh)

Source: PubChem BioAssay
